Source: PubChem BioAssay
This is a sample that favours compounds with a hit; in the whole collection about 0.87% have one here.
WRN helicase inh-1 = WRN helicase (human) inhibition | Q14191 | WRN helicase unwinding, fluorescent forked duplex, kinetic | Potency, µM (top dose mostly 114 µM), most hits filed as inhibitors | hit rate 0.46% among 360,000; note: nearly all actives have a fitted effect of over 55% in size
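WRN at 20 nM final preincubated with compound 15 min at room temperature; reaction started with 100 nM fluorophore/quencher forked duplex oligonucleotide and 2 mM ATP final. Unwinding followed kinetically by red fluorescence (ex 525, em 598 nm).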
APEX1 inh = APE1 (human) endonuclease inhibition; P27695; AID 2517; Potency, µM (titrated, usually from 65.8 µM), usual class: inhibitors; recombinant APE1, TAMRA/BHQ-2 abasic DNA cleavage fluorescence; hit rate 0.35% among 350,000; note: nearly all actives have a fitted effect of over 55% in size
Target sequence (P27695 whole entry, looked up): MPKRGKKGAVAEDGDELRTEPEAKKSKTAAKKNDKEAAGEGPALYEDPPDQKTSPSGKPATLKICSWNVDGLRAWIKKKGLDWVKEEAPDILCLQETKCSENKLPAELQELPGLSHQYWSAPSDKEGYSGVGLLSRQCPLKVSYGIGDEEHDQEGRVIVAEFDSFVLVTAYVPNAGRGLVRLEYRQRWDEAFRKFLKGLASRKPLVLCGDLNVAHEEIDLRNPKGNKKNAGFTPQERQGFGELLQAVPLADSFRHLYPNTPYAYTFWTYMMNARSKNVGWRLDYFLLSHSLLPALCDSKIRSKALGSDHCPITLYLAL
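APE1 at 0.75 nM preincubated 15 min at room temperature with compound. Reaction then started with 50 nM double-stranded THF-abasic substrate labelled with TAMRA/BHQ-2, and 525/598 nm fluorescence read kinetically. Activity taken as third-minus-first read difference, normalized to DMSO and NSC13755 controls.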
FEN1 inh-1 = blocks human flap endonuclease 1 | Potency, µM (titrated, usually from 114 µM), hits mostly inhibitors | hit rate 0.35% among 390,000 | Recombinant FEN1 flap cleavage, fluorescence, 15 min | P39748; note: nearly all actives have a fitted effect of over 65% in size
Target sequence (P39748 whole entry, looked up): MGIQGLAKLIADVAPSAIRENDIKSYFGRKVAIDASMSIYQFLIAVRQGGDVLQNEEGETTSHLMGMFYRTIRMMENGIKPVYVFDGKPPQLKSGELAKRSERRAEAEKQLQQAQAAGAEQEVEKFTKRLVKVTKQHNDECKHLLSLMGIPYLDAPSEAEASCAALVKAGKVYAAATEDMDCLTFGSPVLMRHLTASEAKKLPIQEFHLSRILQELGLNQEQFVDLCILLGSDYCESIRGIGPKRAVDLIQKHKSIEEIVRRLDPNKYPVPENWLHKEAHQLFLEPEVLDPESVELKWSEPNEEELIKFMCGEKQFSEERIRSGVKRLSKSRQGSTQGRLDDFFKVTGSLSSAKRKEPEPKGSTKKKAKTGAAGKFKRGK
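Nuclease activity of 10 nM FEN1 was measured after 15 min of room-temperature exposure to titrated compounds, by adding 50 nM flap substrate and reading plates at 0 and 15 min.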
BLM helicase inh-1 = Bloom syndrome helicase (human) inhibition; P54132; recombinant BLM DNA unwinding, fluorescence dequenching; hit rate 0.2% among 350,000; Potency, µM (series often up to 56.1 µM), most hits filed as inhibitors; AID 2528; note: nearly all actives have a fitted effect of over 35% in size
RECQ1 inh-1 = blocks DNA unwinding by human RECQ1 | Potency, µM (titrated, usually from 57.3 µM), most hits filed as inhibitors | hit rate 0.54% among 240,000 | RECQ1 DNA unwinding, red fluorescence kinetic read; note: nearly all actives have a fitted effect of over 30% in size
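RECQ1T1 50 nM; forked duplex (20 bp + 30-nt ss tails) 200 nM, ATP 2 mM final; pH 8.0, 2 mM MgCl2, 2.5 ug/ml poly(dI-dC); 15 min compound preincubation; discontinuous kinetic read over 2 h at RT.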
RECQ1 conf = confirmation of human RECQ1 helicase inhibitors | hit rate 28% among 610 | AID 2708 | shares compounds with RECQ1 inh-1 | Potency, µM (series often up to 229 µM), actives largely listed as inhibitors | RECQ1 helicase DNA unwinding, fluorescence; note: nearly all actives have a fitted effect of over 45% in size
RECQ1 ADP FP = displaces ADP in a fluorescence polarization counter-screen for RECQ1 hits; AID 2711; Potency, µM (highest dose often 228 µM), most hits filed as inhibitors; ADP fluorescence polarization displacement counterscreen; hit rate 27% among 530; shares compounds with RECQ1 inh-1; note: nearly all actives have a fitted effect of over 45% in size
RECQ1 inh-2 = RECQ1 helicase inhibition confirmed, round 2; shares compounds with RECQ1 inh-1; recombinant RECQ1 DNA unwinding, red fluorescence; Potency, µM (doses to about 119 µM), most hits filed as inhibitors; hit rate 15% among 1,100; note: nearly all actives have a fitted effect of over 50% in size
FEN1 inh-2 = FEN1 inhibition, cherry-pick retest; shares compounds with FEN1 inh-1; FEN1 flap cleavage, TAMRA/BHQ2 fluorogenic DNA substrate; Potency, µM, usual class: inhibitors; hit rate 79% among 880; AID 720498; note: nearly all actives have a fitted effect of over 60% in size
WRN helicase inh-2 = confirmation of human WRN helicase inhibitors; shares compounds with WRN helicase inh-1; WRN helicase DNA unwinding, fluorescence kinetic; Potency, µM (doses to about 57.1 µM), most hits filed as inhibitors; hit rate 63% among 610; note: nearly all actives have a fitted effect of over 65% in size
TO DNA binding = counter-screen for WRN helicase inhibitors: DNA binding; Potency, µM (titrated, usually from 57.1 µM), hits mostly inhibitors; shares compounds with WRN helicase inh-1; thiazole orange DNA binding displacement, fluorescence; hit rate 10% among 610;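 note: drop in dye fluorescence marks compound binding to DNA; nearly all actives have a fitted effect of over 60% in size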
BLM helicase inh-2 = BLM helicase inhibition, WRN selectivity check. Potency, µM (series often up to 57.1 µM), actives largely listed as inhibitors. Recombinant BLM helicase DNA unwinding, red fluorescence. AID 720503. shares compounds with WRN helicase inh-1. hit rate 60% among 610; note: nearly all actives have a fitted effect of over 60% in size
A number is an active result; [ ] = dose if it differs, or a comment. Calls come from the whole dose curve; as a rule, active = well fitted curve in the direction sought with a large enough effect; inconclusive = small, poorly fitted or top-dose-only effect, or another doubt; inactive = no such curve, though single readings can be large; an effect the other way counts as inactive or inconclusive.

For Cc1ccc(C)c(-c2nc3ccc(N)cc3[nH]2)c1 the results were WRN helicase inh-1 inactive, APEX1 inh inactive, FEN1 inh-1 inactive, BLM helicase inh-1 inactive, RECQ1 inh-1 inconclusive, RECQ1 conf inactive and RECQ1 ADP FP inconclusive.
For Cc1ccc(-c2cc(C(=O)Nc3ccc(S(=O)(=O)Nc4ncccn4)cc3)[nH]n2)c(O)c1C the results were WRN helicase inh-1 inconclusive, APEX1 inh inactive, FEN1 inh-1 inconclusive, BLM helicase inh-1 inactive, RECQ1 inh-1 inactive and FEN1 inh-2 inconclusive.
For CCOc1cc(/C=C2\C(=O)ON=C2C)ccc1OCc1ccccc1 the results were WRN helicase inh-1 inconclusive, APEX1 inh inconclusive, FEN1 inh-1 inactive, BLM helicase inh-1 inactive, RECQ1 inh-1 inactive, WRN helicase inh-2 inconclusive, TO DNA binding inactive and BLM helicase inh-2 inactive.
`O=C(O)CSc1cc(NS(=O)(=O)c2ccc(Br)cc2)c2ccccc2c1O` gave WRN helicase inh-1 50µM, APEX1 inh inactive, FEN1 inh-1 inconclusive, BLM helicase inh-1 inconclusive and FEN1 inh-2 67.
`CNc1c2cccc(C)c2nc2c(C(=O)NCCN(C)C)cccc12` gave WRN helicase inh-1 inactive, FEN1 inh-1 2.8µM and FEN1 inh-2 2.7.
`O=C(O)C(Cc1ccccc1)N1C(=O)/C(=C/C=C/c2ccco2)SC1=S` (centres undefined) gave WRN helicase inh-1 10µM, APEX1 inh 1.58µM, FEN1 inh-1 11.2µM, BLM helicase inh-1 22.4µM, RECQ1 inh-1 2.82µM and FEN1 inh-2 26.9.
For CCCN(CCC)CCCNC(=O)c1cc2c(-c3ccc(Cl)cc3)nn(C)c2s1 the results were FEN1 inh-1 inconclusive, BLM helicase inh-1 inactive and FEN1 inh-2 inconclusive.
`Cc1nn(-c2ccccc2)c2nc(-c3ccco3)cc(C(=O)O)c12` gave WRN helicase inh-1 inconclusive, APEX1 inh inconclusive, FEN1 inh-1 inconclusive, BLM helicase inh-1 inactive, RECQ1 inh-1 28µM, RECQ1 inh-2 inactive, WRN helicase inh-2 inconclusive, TO DNA binding inactive and BLM helicase inh-2 inactive.
For COc1ccc(/C=C2/C(=O)ON=C2C)cc1Cl the results were WRN helicase inh-1 inconclusive, APEX1 inh inactive, FEN1 inh-1 inactive, BLM helicase inh-1 inactive, WRN helicase inh-2 inactive, TO DNA binding inactive and BLM helicase inh-2 inactive.
For c1csc(CNc2ccc(N3CCOCC3)cc2)c1 the results were APEX1 inh inactive.
O=C(Nc1cc2c(oc1=O)CCCC2=O)c1ccc(Cl)cc1 was read as WRN helicase inh-1 13µM, APEX1 inh inconclusive, FEN1 inh-1 56µM, BLM helicase inh-1 inconclusive, RECQ1 inh-1 14µM, RECQ1 conf 14µM, RECQ1 ADP FP inconclusive, WRN helicase inh-2 19µM, TO DNA binding inactive and BLM helicase inh-2 7.6µM.
`COc1cc2cc(-c3ccc(O)cc3O)nc(C)c2cc1OC` gave WRN helicase inh-1 inactive[11.6 µM], APEX1 inh inactive, FEN1 inh-1 inconclusive, BLM helicase inh-1 inactive and FEN1 inh-2 inconclusive.
`O=C(NCCCN1CCCC1)c1cc2c(Cl)nc3ccccc3c2s1` gave WRN helicase inh-1 inactive, APEX1 inh inactive, FEN1 inh-1 40µM, BLM helicase inh-1 inactive, RECQ1 inh-1 inactive and FEN1 inh-2 38.
COc1ccc(-n2c(O)c(/C=N/NS(=O)(=O)c3ccc(C)cc3)c3ccccc3c2=O)cc1OC was read as WRN helicase inh-1 40µM, APEX1 inh inactive, FEN1 inh-1 inactive, BLM helicase inh-1 inactive, RECQ1 inh-1 10µM, RECQ1 inh-2 inconclusive, WRN helicase inh-2 inactive, TO DNA binding inactive and BLM helicase inh-2 inconclusive.
Screening CCOc1cc(/C=C(/NC(C)=O)C(=O)O)cc(Cl)c1OCc1cccc(Br)c1 returned WRN helicase inh-1 inactive, APEX1 inh inactive, FEN1 inh-1 inactive, BLM helicase inh-1 inactive, RECQ1 inh-1 inactive, RECQ1 conf inconclusive and RECQ1 ADP FP inactive.
For COc1cccc(CNC(=O)c2ccc(NC(=O)N3CCCCc4ccccc43)cc2)c1 the results were FEN1 inh-1 inactive and BLM helicase inh-1 inactive.
CCn1c(C)c(C2=CCN(S(=O)(=O)c3ccc(C)cc3)CC2)c2ccccc21 was read as WRN helicase inh-1 inconclusive, APEX1 inh inactive, FEN1 inh-1 inactive, BLM helicase inh-1 inactive, RECQ1 inh-1 inactive, WRN helicase inh-2 inconclusive, TO DNA binding inactive and BLM helicase inh-2 inconclusive.
For O=C(NN1C(=O)/C(=C/C=C/c2ccco2)SC1=S)c1ccccc1O the results were WRN helicase inh-1 10µM, APEX1 inh 2µM, FEN1 inh-1 11µM, BLM helicase inh-1 inconclusive, RECQ1 inh-1 2.5µM, RECQ1 conf 13µM, RECQ1 ADP FP 14µM, FEN1 inh-2 27, WRN helicase inh-2 3µM, TO DNA binding inconclusive and BLM helicase inh-2 8.6µM.
For CN1/C(=C\C=C2/SC(=S)N(CC(=O)O)C2=O)C(C)(C)c2ccccc21 the results were WRN helicase inh-1 50µM, APEX1 inh 25µM, FEN1 inh-1 inconclusive, BLM helicase inh-1 14µM, RECQ1 inh-1 25µM, RECQ1 conf 40µM, RECQ1 ADP FP 3.2µM, FEN1 inh-2 85, WRN helicase inh-2 22µM, TO DNA binding inactive and BLM helicase inh-2 22µM.
`COc1cc2c(cc1NC(=O)CSc1nc3ccccc3[nH]1)oc1ccccc12` gave WRN helicase inh-1 inconclusive, APEX1 inh inconclusive, FEN1 inh-1 inactive, BLM helicase inh-1 inactive, RECQ1 inh-1 inactive, WRN helicase inh-2 inactive, TO DNA binding inactive and BLM helicase inh-2 inconclusive.
Cc1ccc(C)n1-c1sc2c(c1C(=O)O)CCCC2 was read as WRN helicase inh-1 inconclusive, APEX1 inh inconclusive, FEN1 inh-1 inactive, BLM helicase inh-1 inactive, RECQ1 inh-1 13µM, RECQ1 conf 56µM, RECQ1 ADP FP inconclusive, RECQ1 inh-2 8.9µM, WRN helicase inh-2 14µM, TO DNA binding inactive and BLM helicase inh-2 15µM.
For COc1ccc(C(=O)Nc2nc(-c3ccc([N+](=O)[O-])cc3)c(-c3ccc(OC)cc3)s2)cc1 the results were WRN helicase inh-1 inconclusive, APEX1 inh inactive, FEN1 inh-1 inactive, BLM helicase inh-1 inactive, RECQ1 inh-1 inconclusive, RECQ1 inh-2 inactive, WRN helicase inh-2 inactive, TO DNA binding inactive and BLM helicase inh-2 inactive.
Screening CC1CCN(CCCNC(=O)c2cc3c(Cl)nc4ccccc4c3s2)CC1 returned WRN helicase inh-1 inactive, APEX1 inh inactive, FEN1 inh-1 inconclusive, BLM helicase inh-1 inactive, RECQ1 inh-1 inactive and FEN1 inh-2 inconclusive.
C#CCOc1ccc(/C=C2/C(=O)ON=C2C)cc1Br was read as WRN helicase inh-1 inconclusive, APEX1 inh inactive, FEN1 inh-1 inactive, BLM helicase inh-1 inactive, WRN helicase inh-2 inactive, TO DNA binding inactive and BLM helicase inh-2 inconclusive.
